High-throughput results (PubChem)
pAkt inh: Akt phosphorylation inhibition. Neuro2A IGF-stimulated pAkt S473 HTRF, 20 min; hits give low values. activity change, % for hits at 50 µM. 360,000 compounds, 0.32% hits. AID 651550; in the data active = activity change below about -80%; inconclusive = mostly about -51% to -80%; note: % is set by controls: 0 for no effect and ±100 for the full control effect
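Single-point screen (50 µM final compound) in Neuro2A cells stimulated 20 min with 6 nM IGF at 37 deg C. After lysis, Ser473-phosphorylated Akt read by HTRF (ex 330 nm, em 615/665 nm) as the 665/615 ratio.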
Epigenetic reg: epigenetic control regulation, reporter derepression; murine LDR cells, GFP reporter derepression, 30 h; Potency, µM (highest dose often 53.9 µM), without a hit: at the top dose GFP activation, most hits filed as activators; 280,000 compounds, 0.2% hits; note: potency is the fitted concentration of half-maximal effect; % of control where 0% means no effect; nearly all actives have a fitted effect of over 60% in size
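Reporter derepression read as number of fluorescent GFP-positive objects, 20-120 um in size, counted by laser-scanning cytometer. Mouse LDR line with an epigenetically silenced CMV-GFP locus; compound incubation 30 h, 37 C.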
Mm-Cpn inhibitor: inhibitors of Methanococcus maripaludis chaperonin TRiC (MmCpn); 330,000 compounds, 0.031% hits; AID 504842; purified Mm-Cpn ATPase, ADP Transcreener TR-FRET; Potency, µM (highest dose often 76.9 µM), for the others: at the top dose activity, negative = inhibition, most hits filed as inhibitors; note: potency is the fitted concentration of half-maximal effect; % is set by controls: 0 for no effect and ±100 for the full control effect; nearly all actives have a fitted effect of over 80% in size
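ATPase read-out: TR-FRET ADP immunoassay (anti-ADP Eu cryptate vs ADP-d2), ex 320 nm, em 590/665 nm; signal drops as ADP forms. Enzyme 25 nM, ATP 10 uM, 30 min at 37°C after 10 min compound preincubation.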
uPA generation: inhibitors of cell surface uPA generation | AID 540303 | cell surface uPA generation assay, qHTS | Potency, µM (highest dose often 38.3 µM), inactives show top-dose activity change, negative = inhibition, hits mostly inhibitors | 330,000 compounds, 0.31% hits; active = well fitted inhibition curve with a large enough effect; inconclusive = small, poorly fitted or top-dose-only effect; inactive = no such curve, though single readings can be large or run the other way; tested in mouse RAW 264.7 cells; note: potency is the fitted concentration of half-maximal effect; % is set by controls: 0 for no effect and ±100 for the full control effect; nearly all actives have a fitted effect of over 55% in size
MBNL1-CUG inh: blocks human MBNL1 binding to CUG repeat RNA; Q9NR56; TR-FRET MBNL1-His/biotin-(CUG)12 binding, 665/545 ratio; Potency, µM (highest dose often 57.5 µM), inactives show at the top dose activity change, negative = inhibition, actives largely listed as inhibitors; 280,000 compounds, 0.036% hits; AID 2675; active = well fitted inhibition curve with a large enough effect in the signal ratio, with a control signal flat, not every such curve was filed as active; inconclusive = small, poorly fitted or top-dose-only effect, or effect the other way, or a change in a side signal; inactive = no such curve, though single readings can be large or run the other way; the % refers to the signal ratio; note: potency is the fitted concentration of half-maximal effect; % is set by controls: 0 for no effect and ±100 for the full control effect
Target sequence (Q9NR56 whole entry, looked up): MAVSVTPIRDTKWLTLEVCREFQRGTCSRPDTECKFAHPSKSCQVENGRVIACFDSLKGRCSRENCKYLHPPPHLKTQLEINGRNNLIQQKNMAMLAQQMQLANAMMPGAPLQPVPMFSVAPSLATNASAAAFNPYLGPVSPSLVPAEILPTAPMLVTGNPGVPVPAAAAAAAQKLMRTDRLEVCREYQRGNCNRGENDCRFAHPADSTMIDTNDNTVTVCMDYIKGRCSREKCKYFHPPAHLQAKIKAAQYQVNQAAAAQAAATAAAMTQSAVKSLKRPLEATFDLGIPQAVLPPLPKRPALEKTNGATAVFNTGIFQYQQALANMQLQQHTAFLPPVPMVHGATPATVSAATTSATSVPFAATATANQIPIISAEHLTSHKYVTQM
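Ratiometric TR-FRET (665 over 545 nm, excitation 340 nm) tracks disruption of MBNL1-His/biotin-(CUG)12 complex after 60 min at room temperature, with compounds at 92 nM to 58 uM final.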
CCT chaperon mod: cytosolic chaperonin activity modulation; purified chaperonin ATPase assay, HTRF ADP detection, 30 min; activity change, % (no concentration beside the values), hits read low; AID 651819; 360,000 compounds, 0.3% hits; in the data active = activity change below about -30%; note: % is set by controls: 0 for no effect and ±100 for the full control effect
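Enzyme 40 or 20 nM (batch-dependent) in Tris pH 7.4/KCl/MgCl2/DTT; cpd 76 uM single point; ATP 10 uM; 30 min 37 °C; Transcreener ADP HTRF detection, 30 min RT; ratio 665/615.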
* hit, by the source's call; i = inactive; u = inconclusive; x = no result shown; [ ] = remark or other dose. A selection: hits, their analogues and other compounds. The true share with any hit is near 0.97%. Unless noted, calls come from the whole dose curve; as a rule, active = well fitted curve in the direction sought with a large enough effect; inconclusive = small, poorly fitted or top-dose-only effect, or another doubt; inactive = no such curve, though single readings can be large; an effect the other way counts as inactive or inconclusive.

SMILES	pAkt inh	Epigenetic reg	Mm-Cpn inhibitor	uPA generation	MBNL1-CUG inh	CCT chaperon mod
O=C(C1CC1)N1CCc2cc(Br)cc(S(=O)(=O)NC3CCCCC3)c21	-119%*	0%	2%	0%	-7%	1
O=C(NC1CCS(=O)(=O)C1)C1CCCC1 (stereo not given)	i	x	-3%	3%	x	-1
Cc1ccc(NC(=O)c2c(C)nc3sc(C(=O)Nc4ccc(F)cc4)c(N)c3c2-c2ccc(C)o2)c(C)c1	x	22µM*	x	x	x	x
Cc1ccc(S(=O)(=O)N2CCCCC2CCNC(=O)C(=O)NCc2ccco2)cc1 (stereo not given)	i	x	-1%	-19%	x	0
CSc1nsc(SC)c1C(=O)NC(=O)Nc1cccnc1	i	0%	0%	5%	-14%	-42*
Cn1cc(SCC(=O)NCCc2ccccc2)c2ccccc21	i	-5%	2%	0%	7%	-3
Cc1onc(-c2cccc(Cl)c2Cl)c1C(=O)O/N=C(\N)c1ccc([N+](=O)[O-])o1	i	0%	-1%	4%	x	-3
N#CC(c1ccccc1O)N1N=C(c2ccccc2)CC1c1ccccc1 (stereo not given)	i	-1%	-2%	-12%	-7%	1
COc1ccc(N(CC(=O)NCC2CCCO2)S(=O)(=O)c2c(C)noc2C)cc1 (stereo not given)	i	1%	1%	x	2%	-65*
COc1ccc(S(=O)(=O)N(CCC(=O)O)Cc2ccccc2)cc1	i	0%	2%	6%	-4%	-50*
c1ccc(CCNc2ncnc3nc[nH]c23)cc1	i	-2%	0%	-4%	-3%	-1
Cc1ccccc1Oc1nc2ccccn2c(=O)c1/C=C(\C#N)c1nc2ccccc2[nH]1	x	11µM*	x	x	x	x
COc1ccc(Oc2nc3c(C)cccn3c(=O)c2/C=C(\C#N)c2nc3ccccc3[nH]2)cc1	x	4µM*	x	x	x	x
O=C(Nc1ccccc1C(=O)N/N=C/c1ccc(O)cc1)c1ccccc1	i	5%	-1%	7.1µM*	-2%	-3
COc1cc(OC)cc(-c2nc3ccccc3c(=O)o2)c1	-99%*	-1%	-11%	9%	-1%	0
Cc1cc([N+](=O)[O-])nn1CCCC(=O)Nc1c(C)n(C)n(-c2ccccc2)c1=O	i	11%	-2%	2%	x	-2
CC(C)CNc1ncnc2c1ncn2[C@H]1CN(Cc2ccc3c(c2)OCO3)C[C@@H](CO)O1	i	x	x	x	x	-3
O=C(CC1C(=O)NCCN1C/C=C/c1ccccc1)NCCc1cnccn1 (stereo not given)	i	x	3%	2%	3%	-2
COc1ccc(-n2nc([N+](=O)[O-])c(=NCCc3ccccc3)n2O)cc1	i	-1%	-1%	10µM*	x	-1
Cc1onc(C(=O)N2CCN(C(c3ccccc3)c3ccccc3)CC2)c1[N+](=O)[O-]	i	-1%	-1%	10µM*	20%	1
CC1(C(=O)NS(=O)(=O)c2ccc(Br)cc2)CCN1C(=O)CCc1ccccc1 (stereo not given)	i	x	x	x	x	-79*
CCCCn1c(CCC)nc([N+](=O)[O-])c1Sc1ccc(Cl)cn1	-114%*	1%	2%	-15%	u	0
COCCCN1C(=O)C(=O)/C(=C(/O)c2ccc(S(=O)(=O)N3CCCCC3)cc2)C1c1cccc(OC)c1 (stereo not given)	x	x	-2%	0%	5%	-84*
COc1ccc(CC(=O)NCCN2CCCC2)cc1	-121%*	-2%	1%	7%	-21%	-10
Cc1ccc(Cl)cc1N1CCN(C(=O)Cn2ncc3c([nH]c4ccccc43)c2=O)CC1	x	4%	x	x	x	x
SMILES	pAkt inh	Epigenetic reg	Mm-Cpn inhibitor	uPA generation	MBNL1-CUG inh	CCT chaperon mod
CCOc1cc2[nH]c(=S)n(Cc3ccc(C(=O)NCCCOC)cc3)c(=O)c2cc1OCC	i	x	5%	9%	8%	-3
CNC(=O)c1c(NC(=O)C2=COCCO2)sc2c1CCC(C)C2 (stereo not given)	i	x	1%	u	0%	0
CN(C)c1ccc(C(=O)Nc2cccc(S(=O)(=O)NC3=NCCCCC3)c2)cc1	i	x	0%	u	x	1
CCN(CC)S(=O)(=O)c1ccc(C)c(NC(=O)COC(=O)CN2C(=O)NC(C)(C)C2=O)c1	i	x	0%	10%	x	-1
COc1ccc(NC(=O)c2cc(-c3ccc(C)cc3)on2)cc1OC	i	x	1%	3%	6%	2
O=C(CCN1C(=O)c2ccccc2C1=O)C1=NN[C@@H]2C(=O)N(c3ccc4c(c3)OCCO4)C(=O)[C@H]12	i	0%	1%	7%	u	-5
NS(=O)(=O)c1ccc(CNC(=O)c2cc(-c3ccccn3)nc3ccc(Cl)cc23)cc1	i	1%	u	-8%	400%	-55*
Cc1cc(C)n(Cc2ccc(C(=O)NCc3ccco3)o2)n1	i	2%	1%	0%	-7%	-2
Cc1ccc(CN=c2c([N+](=O)[O-])nn(-c3ccc(Cl)cc3)n2O)cc1	i	-3%	-4%	-23%	u	-1
CCN(CC)c1ccc2cc(-c3nnc(-c4ccncc4)o3)c(=O)oc2c1	i	0.56µM*	1%	x	u	-1
Cc1ccc2nc(/C(C#N)=C\c3cc(O)ccc3[N+](=O)[O-])[nH]c2c1	i	-1%	-1%	1%	u	-3
O=C(CSc1nnc(C2CC2)n1-c1ccccc1)NCCc1ccccc1	-102%*	1%	-2%	11%	-1%	2
COC(=O)Nc1ccc(OCc2ccccc2)cc1	x	0%	0%	0%	3%	-4
CCOc1ccc(NC(=O)CSc2nnc(C3CC3)n2C)cc1S(=O)(=O)N1CCCCC1	i	x	-1%	-1%	x	-2
Cc1cccc(CNC(=O)C(=O)Nc2ccccc2C)c1	x	-1%	x	x	x	x
COc1ccc(-n2c(C)cc(C(=O)CN3C(=O)NC4(CCCc5sccc54)C3=O)c2C)cc1 (stereo not given)	i	9%	-9%	11µM*	7%	-5
COc1cccc(/C=C/C(=O)NNC(=O)c2ccco2)c1OC	i	x	0%	2.8µM*	x	1
c1ccc2c(c1)oc1c(NCCCN3CCOCC3)ncnc12	-109%*	-1%	0%	-3%	-11%	0
Cc1cccc(C)c1NC(=O)CNC(=O)c1ccc(COc2ccccc2)cc1	i	x	-2%	-14%	x	0
COc1cc(C=O)ccc1OS(=O)(=O)c1ccccc1[N+](=O)[O-]	i	1%	-1%	-3%	x	-42*
Cc1ccccc1-c1nc2ccccc2[nH]1	-124%*	0%	0%	-5%	0%	-1
CSCSC1=C(C#N)C(c2ccccc2Cl)C(C(C)=O)=C(C)N1 (stereo not given)	-106%*	-1%	-8%	-13%	3%	0
O=C(CSc1nnc(-c2ccccn2)n1Cc1ccco1)c1ccc(Cl)cc1	-110%*	-2%	-10%	4%	0%	0
